The whole screen tested about 13,000 compounds, of which about 3,200 (25%) showed an effect of 50% or more. Some of the results follow.
Each compound was assayed on P. falciparum stage V gametocytes. Conditions: 48 h, 5 µM; inhibitor.
Design: BacTiter-Glo ATP luminescence viability of purified stage V gametocytes in 384-well plates, per cent inhibition versus DMSO

| Structure (SMILES) | % Inhibition [%] |
| --- | --- |
| CN1CCN(CCCNCc2cccc(-c3ccc(CNCCc4ccccc4)cc3)c2)CC1 [TCMDC-140643] | 103.5 |
| Cc1nn(C)cc1C(C)Nc1nncc(-c2ccc(C(F)(F)F)cc2)n1 (stereo not drawn) [TCMDC-124694] | -19.2 |
| CN1CCc2cc(I)c(O)cc2C1Cc1ccccc1Cl (stereo not drawn) [TCMDC-137321] | -44.87 |
| COc1cc(Nc2ccnc3ccc(C(F)(F)F)cc23)cc(OC)c1OC [TCMDC-138471] | 8.096 |
| CCC1(CC)N=C(N)N=C(N)N1OCc1ccc(Cl)c(Cl)c1 [TCMDC-131656] | 33.88 |
| COc1cc(NC(=O)/C=C/c2ccccc2OC(F)(F)F)cc(OCCN2CCCCC2)c1 [TCMDC-140931] | -34.24 |
| O=[N+]([O-])c1ccc2c(-c3ccccc3)c(-c3ccccc3)n(O)c2c1 [TCMDC-137050] | 9.077 |
| N=C(N)c1ccc(NCc2cccc(C(=O)O)c2)cc1 [TCMDC-136136] | -78.43 |
| CC(C)CN1CCCN(Cc2cccc(NC(=O)c3ccc(-c4ccccc4)cc3)c2)CC1 [TCMDC-141841] | -91.11 |
| Oc1ccccc1CN(CCCN(Cc1ccccn1)Cc1ccccc1O)Cc1ccccn1 [TCMDC-138469] | 77.52 |
| CC(C)Cn1cc(C2CCN(CCN3CCC(CNC(=O)c4ccc(NC(=O)c5ccc(Cl)cc5)cc4)CC3)CC2)c2ccccc21 [TCMDC-138865] | 102.8 |
| O=C(Nc1cccc(F)c1)N1CCC(NS(=O)(=O)c2ccc(Br)cc2)CC1 [TCMDC-139438] | 2.418 |
| O=C(Nc1cc(Cl)cc(Cl)c1)N[C@H]1CCN(CCCCCNC(=O)C2CC2c2ccc(Cl)c(Cl)c2)C1 (stereo partly drawn) [TCMDC-136273] | 86.02 |
| Cc1noc(C)c1-c1cccc(CNCc2cccc(-c3ccc(-c4nc5cccc(C)c5[nH]4)s3)c2)c1.O=C(O)C(F)(F)F [TCMDC-133059] | -9.203 |
| COc1ccc(CC(=O)Nc2ccc(Nc3nc(C)cc(N4CCCC4)n3)cc2)cc1 [TCMDC-124966] | -9.476 |
| CN1CCCN(Cc2ccc(-c3cccc(NC(=O)c4cccc(C#N)c4)c3)cc2)CC1 [TCMDC-132648] | 64.68 |
| CCc1nc2nc(C)cc(Nc3ccc(F)c(Cl)c3)n2n1 [TCMDC-124770] | 1.315 |
| O=C(Nc1ccc(Cl)cc1Cl)N[C@H]1CCN(CCCCCNC(=O)C2CC2c2ccc(Cl)c(Cl)c2)C1 (stereo partly drawn) [TCMDC-136268] | -5.844 |
| CN(C)CCCOc1cccc(NC(=O)Nc2ccc(-c3ccccc3)cc2)c1 [TCMDC-139539] | -65.39 |
| Cc1cccc(NC(=O)c2ccc(C(=O)NC3CCN(CC4CCCCC4)CC3)cc2)c1 [TCMDC-136748] | -45.39 |
| CC1CCN(c2nc(C(=O)Nc3ccc(F)cc3C(F)(F)F)c(C(C)C)s2)CC1 [TCMDC-134661] | -14.15 |

| Structure (SMILES) | % Inhibition [%] |
| --- | --- |
| CCCNCc1ccc(-c2ccc(CN(CCOC)C(=O)c3ccc([N+](=O)[O-])c(C)c3)cc2)nc1 [TCMDC-141544] | 54.62 |
| COc1ccc(S(=O)(=O)NC2CCN(c3ccnc4cc(Cl)ccc34)C2)cc1 (stereo not drawn) [TCMDC-133649] | 9.561 |
| S=C(NCCc1ccc(Cl)cc1)N1CCC(CN2CCC(c3c[nH]c4ccccc34)CC2)CC1 [TCMDC-140193] | 39.79 |
| CCN(CC)C(=O)C1CCCN(c2cc(C)nc(Nc3ccc(Cl)cc3)n2)C1 (stereo not drawn) [TCMDC-132204] | -2.665 |
| Cc1nc2ccc3ccc(CNc4ccc(C(=O)N[C@@H](CCC(=O)O)C(=O)O)cc4)cc3c2c(=O)[nH]1 [TCMDC-137629] | 7.462 |
| COCCn1c(C)cc(C(=O)CN2C(=O)NC(C)(c3ccc(C(C)(C)C)cc3)C2=O)c1C (stereo not drawn) [TCMDC-125434] | 51.6 |
| Cc1cc(N[C@@H](Cc2ccccc2)C(=O)NCCc2ccccc2)nc(NCCOc2ccccc2)n1 [TCMDC-134879] | 65.02 |
| COc1cc(Cc2cnc(N)nc2N)cc(OCCCc2cc(OCc3ccccc3)no2)c1OC [TCMDC-138084] | 0.05649 |
| COC(=O)c1cccc(CNCc2ccc(-c3ccc(-c4nc5ccc(F)cc5[nH]4)s3)cc2)c1 [TCMDC-132951] | -33.43 |
| CCC(C)NS(=O)(=O)c1ccc2nc(Nc3ccc(C)c(Cl)c3)n([C@H](C)C(C)(C)C)c2c1 (stereo partly drawn) [TCMDC-136238] | 38.05 |
| CCCc1cn2c3c(cc(C(=O)N[C@@H](Cc4ccccc4)[C@H](O)CNC4CCCCC4)cc13)N(CC)S(=O)(=O)CC2 [TCMDC-135773] | 81.38 |
| CS(=O)(=O)c1ccc(CNCc2cccc(-c3cccc(-c4nc5ccc(F)cc5[nH]4)c3)c2)cc1 [TCMDC-132907] | -11.65 |
| O=C(NCCCCNCC(Cc1cccc(O)c1)c1ccccc1)c1ccc(NC(=O)c2ccc(Cl)cc2)cc1 (stereo not drawn) [TCMDC-138563] | -50.17 |
| COc1ccc(NC(=O)Nc2ccc(-c3ccc(-c4nc5cccc(C)c5[nH]4)s3)cc2)cc1 [TCMDC-133243] | -2.294 |
| CCN(CC)CCNc1ccnc2c3ccccc3n(C)c12 [TCMDC-131844] | 2.979 |
| CN(C)c1ccc(CN2CCC(CNC(=O)c3cc(-c4ccccc4Cl)cs3)C2)cc1 (stereo not drawn) [TCMDC-134455] | 49.98 |
| O=C(Cn1c(CCc2cccc(F)c2F)cc(=O)c2ccccc21)N(CCN1CCCC1)Cc1ccc(-c2ccc(C(F)(F)F)cc2)cc1 [TCMDC-141120] | -20.2 |
| COc1ccc2nc(C)cc(NN=Cc3ccccc3[N+](=O)[O-])c2c1 [TCMDC-142087] | 48.43 |
| O=C(Nc1ccc(CN2CCCCC2)cc1)c1ccc(COc2ccc([N+](=O)[O-])cc2)o1 [TCMDC-123727] | -23.78 |
| S=C(Nc1cccc(Cl)c1)NC1CCN(c2ccnc3cc(Cl)ccc23)C1 (stereo not drawn) [TCMDC-133400] | 41.6 |
| COc1ccc(CNCCCCCNCc2ccc(Cl)c(Cl)c2)cc1Cl [TCMDC-140365] | 23.3 |

| Structure (SMILES) | % Inhibition [%] |
| --- | --- |
| CCCCCCc1cc2cc(-c3nc(-c4ccc(OC)cc4)cs3)c(=O)oc2cc1O [TCMDC-124081] | -11.41 |
| COc1ccc2nc(-c3ccc(C(=O)NCCCN4CCN(c5cc(Cl)ccc5OC)CC4)cc3OC)[nH]c2c1 [TCMDC-140025] | -24.14 |
| COc1cc(C)c(C(O)CNC(C)CCc2ccccc2)cc1C (stereo not drawn) [TCMDC-131251] | 28.09 |
| CN(C)c1ccc(Br)c(Br)c1 [TCMDC-137228] | -4.164 |
| COc1ccc(C(=O)Nc2ccc(-c3nc4ccc(C)cc4[nH]3)cc2)cc1OC [TCMDC-124358] | 77.27 |
| CCN(CC)S(=O)(=O)c1ccc(C(C)NC(=O)c2ccccc2COc2ccccc2)cc1 (stereo not drawn) [TCMDC-125332] | 39.64 |
| CC(Cc1ccc(NC(=O)c2ccc(CC(C)NCc3ccc(Cl)c(Cl)c3)cc2)cc1)NCCc1cccc(Cl)c1 (stereo not drawn) [TCMDC-139806] | 8.931 |
| CS(=O)(=O)c1ccc(CCNCc2ccc(-c3cccc(-c4nc5ccccc5[nH]4)c3)cc2)cc1.O=C(O)C(F)(F)F [TCMDC-132558] | 87.75 |
| Cc1ccoc1C(=O)Nc1cccc(-c2cccc(-c3nc4c(C)cccc4[nH]3)c2)c1 [TCMDC-136836] | 81.69 |
| NCC1CCCN1Cc1cccc(-c2cccc(-c3nc4ccc(F)cc4[nH]3)c2)c1 (stereo not drawn) [TCMDC-133001] | 98.63 |
| CCCCc1ccc(Cc2cnc3nc(N)nc(N)c3c2C)cc1 [TCMDC-138045] | -16.41 |
| CCNc1cc(C(=O)N[C@@H](Cc2ccccc2)[C@H](O)CNC2CCC(C)(C)CC2)cc(N2CCCCS2(=O)=O)c1 [TCMDC-135108] | 43.04 |
| O=C(Nc1cccc(OC2CCN(Cc3ccccc3)CC2)c1)c1ccc(Cl)c(Cl)c1 [TCMDC-139542] | 5.419 |
| CCc1ccc(NC(=O)C=NNC(=N)N)cc1 [TCMDC-137521] | -23.47 |
| O=C(Nc1ccc2c(c1)CCC2)c1ccc(CN2CCCN(Cc3cccc(O)c3)CC2)cc1 [TCMDC-136388] | -14.41 |
| O=C(CC1NC(=O)c2ccccc21)Nc1ccc(-c2ccc(-c3nc4ccc(C(F)(F)F)cc4[nH]3)cc2)cc1 (stereo not drawn) [TCMDC-137095] | 71.74 |
| COCCN(C)c1ccc(C(=O)Nc2ccccc2)cc1NS(=O)(=O)Cc1ccccc1 [TCMDC-134575] | 41.39 |
| NS(=O)(=O)c1cccc(Nc2nc(N[C@@H]3CCNC3)nc3cc[nH]c(=O)c23)c1 [TCMDC-135057] | -11.44 |
| CCOC(=O)c1ccc(OCc2ccc(-c3ccccc3)cc2)cc1 [TCMDC-131397] | 4.826 |
| CCOC(=O)c1c(-c2ccccc2)[nH]c2c(sc3ccccc32)c1=O [TCMDC-131540] | 7.736 |
| COc1cc2ncnc(Nc3ccc(OC(F)(F)c4ccccc4)cc3)c2cc1OC [TCMDC-131925] | 12 |

Source: paper PMC4552634, “A New Set of Chemical Starting Points with Plasmodium falciparum Transmission-Blocking Potential for Antimalarial Drug Discovery” (PLoS ONE, 2015)
